Experimental data as given in PubChem BioAssay.
Calls of active or inactive are those of the source.

Columns and labels:
[1] = small molecules captured by biotinylated probe aFSTL3 – biochemical, small-molecule microarray, fluorescence 635/667, stem cell growth factor project, primary screen (AID 1064); conditions: higher = more signal;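 further: measures binding of the biotinylated anti-FSTL3 antibody to printed compounds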
[2] = binders from COS7 lysate, DM2A8 probe, primary screen, torsin A project, cell lysate, small-molecule microarray, fluorescence 635/667 (AID 1065); conditions: higher = more signal, COS7 lysate expressing mutant human TOR1A
[3] = small molecules captured by biotinylated probe aFGF2 – biochemical, small-molecule microarray, fluorescence 635/667, stem cell growth factor project, primary screen (AID 1067); conditions: higher = more signal;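 further: measures binding of biotinylated aFGF2 protein to printed compounds on slides; z-score merges feature fluorescence and signal-to-noise across triplicate slides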
[4] = small molecules captured by biotinylated probe aFGF10 – biochemical, small-molecule microarray, fluorescence 635/667, stem cell growth factor project, primary screen (AID 1071); conditions: higher = more signal;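 further: score merges 667 nm spot intensity and signal to noise from triplicate slides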
[5] = biological target: Neurogenic locus notch homolog protein 2 (Homo sapiens) (UniProt Q04721); assay: small molecules binding Notch2 protein – biochemical, small-molecule microarray, 635 nm fluorescence, stem cell growth factors, primary screen (AID 1073); conditions: higher = more signal
[6] = biological target: Pro-neuregulin-1, membrane-bound isoform (Homo sapiens) (UniProt Q02297); assay: small molecules binding neuregulin-1 protein – biochemical, small-molecule microarray, fluorescence 635/667, psychiatric disease protein project, primary screen (AID 1075); conditions: NRG1 binding, 635 nm fluorescence, higher = more signal;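 further: score combines 667 nm spot fluorescence with signal to noise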
[7] = tested on: Neuregulin-1 EGF-like domain; assay: small molecules binding NRG1 EGF domain – biochemical, small-molecule microarray, 635 nm fluorescence, primary screen (AID 1081); conditions: higher = more signal;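 further: binding of the protein to compounds printed on small-molecule microarray slides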
[8] = FRG1 expression reporter modulators in myotubes – cell-based, C2C12 myotubes, firefly/Renilla luciferase, luminescence, FRG1 inhibition for FSHD, primary screen (AID 1084); conditions: FRG1 promoter luciferase, higher = more signal, called active from +8 up or from −8 down
[9] = small molecules captured by biotinylated probe aFST – biochemical, small-molecule microarray, fluorescence 635/667, stem cell growth factor project, primary screen (AID 1086); conditions: higher = more signal;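 further: score merges 667 nm fluorescence with signal-to-noise of each printed compound spot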
[10] = binders of probe aHhip on microarray, primary screen, stem cell growth factor project, biochemical, small-molecule microarray, fluorescence 635/667 (AID 1087); conditions: higher = more signal;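 further: score merges spot fluorescence at 667nm with spot signal to noise ratio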
[11] = tested on: PRMT1 (protein arginine N-methyltransferase 1); assay: small molecules binding arginine methyltransferase PRMT1 – biochemical, small-molecule microarray, 635 nm fluorescence, primary screen (AID 1088); conditions: higher = more signal;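 further: binding of Prmt1 protein to compounds spotted on small-molecule microarray slides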
[12] = growth effects on S. cerevisiae YJM789 – YJM789 clinical isolate, OD600, 24 h, basal, primary screen (AID 1089); conditions: higher = more signal, called active from +8 up or from −8 down;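 further: growth of clinical yeast isolate S. cerevisiae YJM 789 seeded 1000 cells per well; test concentration not given here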
[13] = S. pombe growth modifiers, basal conditions – strain 972, OD600, 24 h, no modulator, primary screen (AID 1090);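 further: basal condition with compound alone and no growth modifier present; test concentration not given here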; conditions: S. pombe 972 growth, higher = more signal, called active from +8 up or from −8 down
[14] = budding yeast growth modifiers under rapamycin – strain BY4716, OD600, 96 h, primary screen (AID 1091); further: test concentration not given here; conditions: S. cerevisiae BY4716 + rapamycin, higher = more signal, called active from +8 up or from −8 down
[15] = biological target: Torsin-1A-interacting protein 2 (Homo sapiens) (UniProt Q8NFQ8); assay: small molecules binding lysate-expressed LULL1 – cell lysate, human LULL1 lysate, 635/667 nm fluorescence, primary screen (AID 1092); conditions: small-molecule microarray, hLULL1 lysate binding, 635 nm fluorescence; higher = more signal;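 further: probe is lysate of COS7 cells overexpressing human LULL1; score merges per-feature 667 nm fluorescence with signal-to-noise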
[16] = optical density change of DRC41 E. coli – strain DRC41, OD650, 24 h, E. coli filamentation project, primary screen (AID 1093);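 further: MC1000 strain lacking acrAB efflux and sulA so SOS filamentation is blocked; test concentration not given here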; conditions: E. coli DRC41 growth, higher = more signal, called active from +8 up or from −8 down
[17] = probe aLefty2 binding to arrayed compounds – biochemical, biotinylated probe, 635/667 nm fluorescence, primary screen (AID 1094); conditions: small-molecule microarray, higher = more signal;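 further: score merges spot fluorescence near 667 nm with spot signal-to-noise ratio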
[18] = tested on: Noggin (protein binding on small-molecule microarray); assay: small molecules binding Noggin protein – biochemical, 635/667 nm fluorescence, primary screen (AID 1095); conditions: 635 nm fluorescence, higher = more signal;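 further: score merges 667 nm feature fluorescence with signal to noise over triplicate slides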
[19] = biological target: Neurogenic locus notch homolog protein 3 (Homo sapiens) (UniProt Q9UM47); assay: small molecules binding NOTCH3 protein – biochemical, 635/667 nm fluorescence, primary screen (AID 1096); conditions: small-molecule microarray, 635 nm fluorescence, higher = more signal
[20] = probe aEGFR binding to arrayed compounds – biochemical, biotinylated probe, 635/667 nm fluorescence, primary screen (AID 1097); conditions: small-molecule microarray, higher = more signal;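 further: probe is a biotinylated anti-EGFR antibody binding compounds printed on slides; score combines fluorescence near 667 nm and signal to noise of each spot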

Sequence of Neurogenic locus notch homolog protein 2 (Homo sapiens) (Q04721 whole entry, looked up, canonical isoform): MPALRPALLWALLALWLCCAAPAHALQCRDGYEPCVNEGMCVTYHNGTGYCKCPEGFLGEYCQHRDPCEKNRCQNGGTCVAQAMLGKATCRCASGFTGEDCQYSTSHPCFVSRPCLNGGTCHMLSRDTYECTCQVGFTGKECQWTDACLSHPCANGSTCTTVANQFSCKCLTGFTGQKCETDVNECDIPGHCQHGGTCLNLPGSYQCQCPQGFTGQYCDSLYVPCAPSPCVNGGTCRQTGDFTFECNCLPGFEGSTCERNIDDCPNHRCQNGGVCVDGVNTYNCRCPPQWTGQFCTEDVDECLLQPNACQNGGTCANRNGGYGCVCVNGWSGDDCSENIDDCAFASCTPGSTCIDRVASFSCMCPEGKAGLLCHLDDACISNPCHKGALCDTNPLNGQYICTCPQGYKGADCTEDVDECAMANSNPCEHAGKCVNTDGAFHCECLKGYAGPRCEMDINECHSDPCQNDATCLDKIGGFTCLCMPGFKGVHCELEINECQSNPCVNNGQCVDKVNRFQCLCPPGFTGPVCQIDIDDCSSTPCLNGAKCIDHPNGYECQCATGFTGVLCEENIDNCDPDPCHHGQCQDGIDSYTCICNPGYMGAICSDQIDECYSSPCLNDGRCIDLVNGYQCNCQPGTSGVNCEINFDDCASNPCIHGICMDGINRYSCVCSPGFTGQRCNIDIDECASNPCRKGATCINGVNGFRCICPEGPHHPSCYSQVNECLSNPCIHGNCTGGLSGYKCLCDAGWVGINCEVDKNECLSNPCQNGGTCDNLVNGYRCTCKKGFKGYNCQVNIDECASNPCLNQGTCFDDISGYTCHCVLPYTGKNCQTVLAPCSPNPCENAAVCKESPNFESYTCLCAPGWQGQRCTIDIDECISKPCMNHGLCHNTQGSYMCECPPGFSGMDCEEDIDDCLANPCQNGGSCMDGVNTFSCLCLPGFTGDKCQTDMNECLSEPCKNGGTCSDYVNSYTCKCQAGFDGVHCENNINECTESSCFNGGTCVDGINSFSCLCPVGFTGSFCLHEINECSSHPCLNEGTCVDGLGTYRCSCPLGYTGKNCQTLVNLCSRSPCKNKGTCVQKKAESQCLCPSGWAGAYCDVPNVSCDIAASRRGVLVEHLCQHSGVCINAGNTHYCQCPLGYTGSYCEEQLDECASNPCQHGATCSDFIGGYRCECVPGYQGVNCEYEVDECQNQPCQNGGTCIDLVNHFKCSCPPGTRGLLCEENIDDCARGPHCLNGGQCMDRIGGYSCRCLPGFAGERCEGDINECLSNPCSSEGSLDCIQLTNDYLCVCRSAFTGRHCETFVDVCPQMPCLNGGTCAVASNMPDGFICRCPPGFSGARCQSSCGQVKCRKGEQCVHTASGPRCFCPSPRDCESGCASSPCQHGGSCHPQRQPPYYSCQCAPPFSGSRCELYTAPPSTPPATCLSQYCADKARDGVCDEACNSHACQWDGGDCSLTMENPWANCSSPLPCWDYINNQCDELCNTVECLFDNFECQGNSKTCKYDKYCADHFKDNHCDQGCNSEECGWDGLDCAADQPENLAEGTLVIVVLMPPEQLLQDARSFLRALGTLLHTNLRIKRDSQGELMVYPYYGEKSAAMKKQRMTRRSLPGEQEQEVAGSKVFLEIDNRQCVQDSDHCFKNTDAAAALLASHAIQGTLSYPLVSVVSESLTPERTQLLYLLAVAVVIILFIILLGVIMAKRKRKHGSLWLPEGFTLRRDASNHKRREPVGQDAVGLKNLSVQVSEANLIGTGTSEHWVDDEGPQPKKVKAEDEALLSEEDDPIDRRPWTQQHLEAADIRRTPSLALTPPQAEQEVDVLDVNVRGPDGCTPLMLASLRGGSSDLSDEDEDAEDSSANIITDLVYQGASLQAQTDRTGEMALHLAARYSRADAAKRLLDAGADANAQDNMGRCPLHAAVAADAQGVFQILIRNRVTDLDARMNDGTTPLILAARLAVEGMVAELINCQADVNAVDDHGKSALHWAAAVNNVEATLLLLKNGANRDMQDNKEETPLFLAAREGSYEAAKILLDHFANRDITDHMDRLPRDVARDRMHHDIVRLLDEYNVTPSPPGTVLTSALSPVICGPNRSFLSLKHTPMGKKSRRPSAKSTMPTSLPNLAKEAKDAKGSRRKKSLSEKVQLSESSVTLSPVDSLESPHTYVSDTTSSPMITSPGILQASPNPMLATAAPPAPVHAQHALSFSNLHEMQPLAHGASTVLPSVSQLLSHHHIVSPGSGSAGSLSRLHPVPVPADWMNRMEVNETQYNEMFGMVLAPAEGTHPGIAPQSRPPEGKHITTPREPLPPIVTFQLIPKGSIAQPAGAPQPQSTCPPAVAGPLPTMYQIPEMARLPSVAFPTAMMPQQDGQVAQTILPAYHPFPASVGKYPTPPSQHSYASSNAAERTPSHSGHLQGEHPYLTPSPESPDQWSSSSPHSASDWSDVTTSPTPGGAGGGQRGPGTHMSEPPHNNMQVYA
Sequence of Torsin-1A-interacting protein 2 (Homo sapiens) (Q8NFQ8 whole entry, looked up): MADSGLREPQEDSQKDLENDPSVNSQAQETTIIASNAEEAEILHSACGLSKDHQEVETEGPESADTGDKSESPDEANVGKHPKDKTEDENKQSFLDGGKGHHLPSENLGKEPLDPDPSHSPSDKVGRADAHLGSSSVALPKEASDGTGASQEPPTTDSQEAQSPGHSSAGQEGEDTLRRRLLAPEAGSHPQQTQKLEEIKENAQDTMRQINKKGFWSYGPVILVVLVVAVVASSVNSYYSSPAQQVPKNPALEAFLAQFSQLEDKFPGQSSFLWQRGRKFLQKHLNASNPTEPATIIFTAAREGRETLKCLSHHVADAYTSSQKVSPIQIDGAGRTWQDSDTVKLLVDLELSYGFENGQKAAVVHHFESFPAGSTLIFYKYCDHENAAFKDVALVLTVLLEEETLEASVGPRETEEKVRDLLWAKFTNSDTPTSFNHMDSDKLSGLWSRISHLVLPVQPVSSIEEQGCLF
Sequence of Pro-neuregulin-1, membrane-bound isoform (Homo sapiens) (Q02297 whole entry, looked up, the tested form may be a part, canonical isoform): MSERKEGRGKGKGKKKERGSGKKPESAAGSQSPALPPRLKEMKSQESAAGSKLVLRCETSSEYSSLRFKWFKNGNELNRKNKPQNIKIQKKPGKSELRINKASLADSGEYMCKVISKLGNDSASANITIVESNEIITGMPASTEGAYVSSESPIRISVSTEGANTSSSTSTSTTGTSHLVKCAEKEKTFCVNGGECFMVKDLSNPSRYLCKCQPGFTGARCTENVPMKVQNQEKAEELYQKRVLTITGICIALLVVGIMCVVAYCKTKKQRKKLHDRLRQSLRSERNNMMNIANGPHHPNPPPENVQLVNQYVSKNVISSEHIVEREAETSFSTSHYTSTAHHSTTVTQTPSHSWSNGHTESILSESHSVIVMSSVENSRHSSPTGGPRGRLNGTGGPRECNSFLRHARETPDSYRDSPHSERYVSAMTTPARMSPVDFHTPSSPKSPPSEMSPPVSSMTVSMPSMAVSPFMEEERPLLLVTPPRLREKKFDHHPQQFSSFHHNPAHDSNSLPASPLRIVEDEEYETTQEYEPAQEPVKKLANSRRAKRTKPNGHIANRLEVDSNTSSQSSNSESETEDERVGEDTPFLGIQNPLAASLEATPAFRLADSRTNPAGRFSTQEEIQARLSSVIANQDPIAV

Row | Structure (SMILES) | composite z-score [1] | composite z-score [2] | composite z-score [3] | composite z-score [4] | composite z-score [5] | composite z-score [6] | composite z-score [7] | z-score [8] | composite z-score [9] | composite z-score [10] | composite z-score [11] | z-score [12] | z-score [13] | z-score [14] | composite z-score [15] | z-score [16] | composite z-score [17] | composite z-score [18] | composite z-score [19] | composite z-score [20]
1 | C=CCN1C(=O)[C@@]2(O[C@@H](CCn3cc([C@H](O)c4ccccc4)nn3)[C@H]([Si](C)(C)c3ccc(OC)cc3)[C@H]2C)c2cc(NC(=O)c3ccc(OC)cc3)ccc21 | 0.027 | 0.321 | 0.0084 | 0.0737 | 0.147 | 0.56 | 0.531 | -1.36 (inactive) | 0.101 | 0.185 | 0.948 | 1.05 (inactive) | 0.0445 (inactive) | 0.7 (inactive) | 1.72 | 0.859 (inactive) | -0.0615 | 0.551 | 0.422 | -0.0564
2 | COCCCNC(=O)[C@@H]1c2ccccc2C(=O)N(c2ccc(C)cn2)[C@H]1c1ccc(CO)cc1 | 1.02 | -1.72 | -0.294 | -0.286 | -1.58 | 0.825 | -0.54 | 0.183 (inactive) | -0.939 | -0.233 | -0.0842 | 0.331 (inactive) | -1.18 (inactive) | -0.19 (inactive) | 0.674 | -2.29 (inactive) | 0.0748 | -1.73 | -0.502 | -0.379
3 | CC(C)C(CO)N1C(=O)[C@@H]2[C@H]3C(=O)OCC=C[C@H]3OC23C=CCN(Cn2nnc4ccccc42)C(=O)[C@@H]13 (stereo not given in full) | 0.449 | -0.292 | -0.192 | -0.579 | -1.06 | -0.78 | 0.332 | -0.194 (inactive) | -0.499 | -0.137 | -0.0697 | 1.14 (inactive) | 1.13 (inactive) | 0.779 (inactive) | 0.704 | 0.701 (inactive) | -0.262 | -2.09 | -0.254 | -0.2
4 | [N-]=[N+]=Nc1ccccc1[C@H]1OC(c2ccc(OCCCO)cc2)=N[C@@]1(Cc1ccccc1)C(=O)NCc1ccccc1 | -0.274 | -0.357 | 0.0722 | 0.639 | 1.12 | 0.883 | 0.567 | -1.55 (inactive) | 0.686 | 0.0373 | 1.57 | -2.78 (inactive) | -2.1 (inactive) | 1.12 (inactive) | 2.79 | 1.81 (inactive) | -0.0192 | 0.641 | 1.04 | -0.0066
5 | CC(=O)NCCCC[C@@H]1NC(=O)[C@H]2C[C@@H](C(=O)NCCCCCN)[C@@H](c3cccc(OCCO)c3)N2C1=O | -0.0485 | 0.107 | 0.0661 | 0.792 | 0.831 | 1.09 | 0.581 | -0.549 (inactive) | 0.547 | 0.758 | 0.907 | -1.51 (inactive) | -0.0234 (inactive) | -0.883 (inactive) | 2.23 | 1.56 (inactive) | -0.097 | 0.559 | 0.275 | -0.0155
6 | O=C(NCc1ccccc1)[C@]1(Cc2ccccc2)N=C(c2ccc(OCCCO)cc2)O[C@@H]1c1ccccc1 | 0.78 | -0.136 | -0.0499 | 0.885 | 1.46 | 1.31 | 0.93 | -2.57 (inactive) | 0.662 | 0.0024 | 0.882 | 1.83 (inactive) | 1.26 (inactive) | 18.9 (active) | 2.68 | -1.26 (inactive) | 0.0609 | -0.102 | 0.256 | 0.676
7 | COC(=O)[C@@]1(Cc2ccc(OC)cc2)[C@H]2c3cc(C(=O)N(C)C)n(CCF)c3C[C@H]2CN1C(=O)c1ccccc1 | 0.999 | 0.245 | 0.0398 | 0.419 | 1.66 | 1.97 | 1.33 | -1.11 (inactive) | 0.98 | 0.31 | 0.574 | 0.215 (inactive) | 1.25 (inactive) | 0.167 (inactive) | 3.24 | -0.0418 (inactive) | 0.411 | 0.296 | 1.02 | 0.0986
8 | O=C(C=C(CC(O)c1cccc(Cl)c1)OCCF)OCCF (stereo not given) | 0.876 | -0.824 | -0.154 | -0.694 | -1.02 | -0.0066 | -0.19 | -4.54 (inactive) | 0.0462 | 0.0596 | -1.87 | -2.44 (inactive) | 0.291 (inactive) | -0.582 (inactive) | 0.0714 | -0.106 (inactive) | -0.166 | -1.22 | -1.11 | -0.128
9 | CC(C)NC(=O)[C@@]1(Cc2ccccc2I)c2ccccc2C(=O)N(Cc2ccccc2C(F)(F)F)[C@H]1c1ccc(CO)cc1 | 0.695 | 0.44 | -0.0316 | -0.0029 | 0.234 | 1.71 | 1.21 | -2.61 (inactive) | 0.0674 | 0.533 | 1.53 | -0.442 (inactive) | -1.48 (inactive) | -0.918 (inactive) | 2.84 | 0.125 (inactive) | 0.158 | 0.461 | 0.662 | -0.0304
